PBM binding z-score data for seven sequences are collected here from the supplement of paper PMC6555819.

Assay in all cases: PBM binding z-score (relative to random genomic background probes); higher = stronger binding; sequences stand for … in GC…GCGATTGACAGCGTAGAATGAAGG
The test system of test [1] is FXR:RXRa (NR concentration 270 nM, RXRa partner concentration 90 nM). The procedure, abridged: (§1)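 Scanned fluorescence from custom Agilent 4×180K protein-binding microarrays was regression-normalized. Binding z-scores use random background probes as reference. Ligand-free nuclear receptor dimers were incubated on the arrays for 1 h and detected with antibodies against each partner (one per run).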

Test [2] relates to LXRa:RXRa (NR concentration 270 nM, RXRa partner concentration 90 nM). The procedure, abridged: as §1
Test [3] deals with LXRa homodimer (NR concentration 270 nM). A digest of the protocol: as §1
For test [4], the system named is LXRb:RXRa (NR concentration 270 nM, RXRa partner concentration 90 nM). A digest of the protocol: as §1
Test [5] concerns LXRb homodimer (NR concentration 270 nM). The procedure, abridged:
as §1

For test [6], the system named is PPARa:RXRa (NR concentration 270 nM, RXRa partner concentration 90 nM). A digest of the protocol:
as §1

Test [7] concerns PPARg:RXRa (NR concentration 180 nM, RXRa partner concentration 90 nM). A digest of the protocol:
as §1

Test [8] deals with PPARg:RXRa 270nM:90nM, anti-RXR (NR concentration 270 nM, RXRa partner concentration 90 nM). The procedure, abridged: as §1
Test [9] relates to PPARg:RXRa 30nM:10nM, anti-RXR (NR concentration 30 nM, RXRa partner concentration 10 nM). A digest of the protocol: as §1
Test [10] relates to PPARg:RXRa 90nM:30nM, anti-RXR (NR concentration 90 nM, RXRa partner concentration 30 nM). The procedure, abridged: as §1
For test [11], the system named is PPARg:RXRa DBDmut IVT, anti-RXR (DBD mutation: RXRa K156A/R161A, NR concentration 270 nM, RXRa partner concentration 90 nM). The procedure, abridged:
as §1

The subject of test [12] is PPARg:RXRa IVT, anti-PPARg (NR concentration 270 nM, RXRa partner concentration 90 nM). A digest of the protocol: as §1
The test system of test [13] is PPARg DBDmut:RXRa IVT, anti-PPARg (DBD mutation: PPARg1 K132A/R137A, NR concentration 270 nM, RXRa partner concentration 90 nM). The procedure, abridged:
as §1

Test [14] relates to PPARg DBDmut IVT, anti-PPARg (DBD mutation: PPARg1 K132A/R137A, NR concentration 270 nM). The procedure, abridged: as §1
Test [15] concerns PPARg homodimer (NR concentration 180 nM). The procedure, abridged: as §1
For test [16], the system named is PXR:RXRa (NR concentration 270 nM, RXRa partner concentration 90 nM). The procedure, abridged: as §1
Test [17] deals with PXR homodimer (NR concentration 270 nM). The procedure, abridged: as §1
The test system of test [18] is RARa:RXR (NR concentration 270 nM, RXRa partner concentration 90 nM). A digest of the protocol:
as §1

Test [19] concerns RARa homodimer (NR concentration 270 nM). The procedure, abridged: as §1
For test [20], the system named is RARb:RXRa (NR concentration 270 nM, RXRa partner concentration 90 nM). The procedure, abridged:
as §1

Consider TCGATTAGTTGATTAGGGCAACCGAAACAGCGGA, for which the PBM binding z-score in test [1] is -1.31; in test [2] it was -0.186; in [3] it was -0.313; in test [4], 0.118; in test [5] it was -0.308; in [6], 0.322. In addition, the PBM binding z-score in test [7] was 0.147; in [8] it was 1.25; in test [9], 2.88; in test [10] it was 2.19; in test [11] it was 1.68; in [12], 1.02. Besides, the PBM binding z-score in test [13] is -0.465; in test [14] it was 0.363; in [15], 0.609; in test [16], 0.11; in test [17], -0.141; in test [18] it was 0.208. The values for the PBM binding z-score in [19] and in test [20] were 0.0713 and 0.744, respectively.

For the sequence GCTGCTAGGTCAGGTTGGTTAGCTAACGGGTACG, the PBM binding z-score was 1.06 in test [1]; 0.689 in [2]; -0.475 in test [3]; 0.322 in test [4]; -0.199 in test [5]; 1.24 in test [6]. Moreover, the PBM binding z-score was 0.149 in test [7]; 0.709 in [8]; -0.629 in test [9]; 0.079 in test [10]; 3.18 in test [11]; 1.92 in test [12]. For the same sequence, the PBM binding z-score in test [13] is -0.902; in [14] it was -0.404; in test [15], 0.608; in test [16], 0.32; in [17], -0.467; in [18], 0.712. In addition, the PBM binding z-score in [19] is -0.719; in [20], 3.07.

On to CAAACTAGGTCGAGGTCAAAGTCGGTTTGTGCCA, for which the PBM binding z-score was 5.44 in test [1]; 5.1 in test [2]; 3.63 in test [3]; 4.38 in [4]; 1.07 in test [5]; 5.46 in test [6]. Also, the PBM binding z-score is 7.22 in test [7]; 6.53 in [8]; 3.54 in [9]; 5.58 in [10]; 6.55 in test [11]; 6.77 in test [12]. The PBM binding z-score in [13] is 0.51; in test [14], 0.375; in test [15], 1.85; in [16], 5.34; in [17], 2.29; in [18], 4.71. For the same sequence, the PBM binding z-score in test [19] is 0.547; in [20], 4.28.

As to TAGTCTAGGTCATTGGGCCAGTATAGTACGCATC, the PBM binding z-score in [1] worked out at 4.44; in test [2] it was 4.2; in test [3], 2.26; in test [4], 2.54; in [5] it was 2.53; in [6], 4.28. Also, the PBM binding z-score worked out at 5.91 in test [7]; 4.82 in test [8]; 3 in test [9]; 4.56 in test [10]; 5.99 in [11]; 6.49 in [12]. Further, the PBM binding z-score in [13] was 2.81; in test [14], 2.94; in test [15] it was 3.92; in test [16], 1.95; in test [17] it was 0.361; in [18] it was 2.72. Further, the PBM binding z-score in test [19] turned out to be 1.24; in test [20] it was 3.81.

Take TAGCCTAGGTCATTGAGGGGCCAGTATAGAAAGC: the PBM binding z-score is 4.54 in [1]; 3.48 in test [2]; 0.272 in test [3]; 2.84 in [4]; 1.08 in [5]; 3.67 in test [6]. Besides, the PBM binding z-score turned out to be 2.08 in test [7]; 2.48 in test [8]; 0.353 in [9]; 1.49 in [10]; 1.9 in test [11]; 2.84 in test [12]. Also, the PBM binding z-score in test [13] was 0.198; in [14], 0.125; in [15], 2.84; in [16], 2.36; in test [17] it was -0.0238; in test [18] it was 3.39. Moreover, the PBM binding z-score is -0.506 in test [19] and 3.93 in test [20].

AATACAGGGTCATCGTAGGCCAAAGTACGCACAG: the PBM binding z-score in [1] amounted to 7.45; in [2], 6.92; in test [3], 3.34; in [4], 5.36; in test [5], 1.6; in test [6] it was 6.04. The PBM binding z-score in test [7] turned out to be 6.83; in test [8], 5.96; in [9] it was 2.67; in [10], 4.78; in test [11] it was 2.81; in [12], 4.06. Further, the PBM binding z-score in test [13] was 3.81; in test [14] it was 2.62; in test [15], 3.47; in test [16], 5.59; in [17], 1.03; in test [18] it was 5.27. Besides, the PBM binding z-score in [19] stood at 1.3; in [20], 4.29.

For ACAGACAGCTGATGAAGGTAACTCAGGCTATCAT, the PBM binding z-score was -0.294 in test [1]; -0.43 in [2]; -0.191 in [3]; -0.692 in [4]; -0.451 in test [5]; -0.305 in test [6]. For the same sequence, the PBM binding z-score in test [7] is 0.649; in test [8] it was -0.383; in test [9], -0.233; in test [10], 0.0374; in test [11], -0.796; in test [12], -0.158. For the same sequence, the PBM binding z-score in test [13] was 0.246; in test [14], 0.14; in [15], 0.00151; in [16], -0.216; in [17] it was -0.158; in test [18] it was 0.0124. For the same sequence, the PBM binding z-score in [19] is 0.287; in test [20] it was -0.232.
